An excerpt weighted towards active compounds, which were near 4.2% of everything screened.
Mtb betalactam – beta-lactam sensitization of Mtb H37Rv. 0.27% of 330,000 active. inhibition, % at 25 µM. M. tuberculosis H37Rv growth with meropenem, percent inhibition; call rule not given here;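 note: growth measured after seven days incubation then overnight dye step; 0% = bacteria only wells and 100% = bacteria with antibiotic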
Mtb FBA inh – inhibitors of M. tuberculosis fructose-bisphosphate aldolase; inhibition, % at 1 µM; 2.3% of 360,000 active; purified M. tuberculosis FBA, fluorescence read-out; P9WQA3; in the data active = inhibition above about 27%;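 note: 0% = vehicle and 100% = reference inhibitor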
GDH-TPI counter – counter-screen for M. tuberculosis FBA inhibitors: GDH-TPI coupled enzymes | inhibition, % at 4.8 µM | AID 588335 | GDH-TPI coupled enzyme counterscreen, NADH absorbance | 1.2% of 360,000 active;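 note: 0% = DMSO wells and 100% = wells lacking the enzyme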
CCHF vOTU inh – CCHFV vOTU protease inhibition. Pep-AMC fluorescence. inhibition, % at 11.5 µM. 0.55% of 370,000 active. AID 651958; note: 0% = vehicle wells with enzyme and 100% = no enzyme wells
RecA intein inh – blocks M. tuberculosis RecA intein splicing | inhibition, % (no concentration beside the values) | cell-free RecA intein splicing, fluorescence | 0.75% of 290,000 active | P9WHJ3; in the data active = inhibition above about 30%;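 note: 0% = vehicle wells and 100% = reference inhibitor control wells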
* hit, by the source's call; . = not tested or not shown; + = active, no number. Cut-off read from the data, not from the text of the source, unless noted: active = inhibition above about 30%; inactive = the rest.

SMILES	Mtb betalactam	Mtb FBA inh	GDH-TPI counter	CCHF vOTU inh	RecA intein inh
COc1cccc2sc(N(CCN(C)C)C(=O)/C=C/c3cccs3)nc12	-5	1	32*	4	4
CC(=O)c1cc2c(C)cc(=O)oc2cc1O	-5	9	17	-15	0
CCOC(=O)N1CCN(C(=O)C[C@H]2C[C@@]3(C(=O)OC)C(=C[C@H](C4CCCC4)O[C@@H]3C)N(CCc3ccc(OC)c(OC)c3)C2=O)CC1	.	.	.	4	.
O=C(O)c1ccc(/C=N/Nc2ncc(Cl)cc2Cl)cc1	1	-3	21	-4	-6
O=C(COC(=O)c1ccc2c(c1Cl)C(=O)c1ccccc1C2=O)NC1CC1	60	-6	6	3	41*
Nc1c(C(=O)OC2CCCCC2)c2nc3ccccc3nc2n1CC1CCCO1 (configuration not stated)	17	149*	18	-187	-106
COc1cccc(C2=N/C(=C\N(C)C)C(=O)O2)c1	8	0	37*	22	-1
CCC(C)N(c1nc(C)nc2c1nnn2Cc1ccccc1)C(C)CC (configuration not stated)	.	.	.	9	.
CCN(CC)S(=O)(=O)c1cccc(-c2cn3cccnc3n2)c1	-5	181*	25	-221	-2
COc1ccc(/C(O)=C/C(=O)C(=O)Nc2c(C)n(C)n(-c3ccccc3)c2=O)cc1	11	-2	34*	-6	-2
Cc1cc(-c2nnc(SCC(=O)Nc3cccc4ccccc34)n2N)n[nH]1	.	.	.	12	.
N#Cc1ccc2c(c1)nc1ccccn12	5	+	8	-183	1
CCc1ccc2[nH]c(O)c(N=NC3=NC(=O)CS3)c2c1	31	0	28	28	0
N#Cc1nc(-c2cccs2)oc1NCc1ccc(Cl)cc1	-6	+	7	-93	11
CCC(=O)NC(=S)Nc1cccc(-c2nc3ncccc3o2)c1	-5	-1	10	-1	-2
CCC(C(=O)Nc1ccccc1N1CCCC1)c1cccc(C)c1 (configuration not stated)	.	.	.	10	.
COc1cc(NC(=O)C2CCCN(S(=O)(=O)c3ccc(C)cc3)C2)cc(OC)c1 (configuration not stated)	.	.	.	-4	.
COc1ccc(OCC(=O)N/N=C/c2ccc(N(C)C)cc2)cc1	-7	21	34*	2	0
CCOC(=O)Cn1cc(CN2C(C(=O)OC)CN(Cc3ccc(OC)cc3)CCS2(=O)=O)nn1 (configuration not stated)	.	.	.	1	.
N#Cc1ccc(/C=C2\CCCCn3c2nc2cc(C(=O)O)ccc2c3=O)cc1	6	2	0	-8	-1
Cc1cc(OCC(=O)N2CCC(C(=O)O)CC2)c2c(C)cc(=O)oc2c1	-2	130*	6	-30	-1
COC(=O)[C@]12C[C@H](CC(=O)N3CCN(C(=O)c4ccco4)CC3)C(=O)N(CCC3=CCCCC3)C1=C[C@H](C1CCCC1)O[C@@H]2C	.	.	.	5	.
CN(C)c1ccc(C=Nc2cnn(C)c2C(N)=O)cc1	0	-2	35*	12	3
CC1=CN2C(=NC(=O)CC2(C)C(=O)N(CC(=O)NC2CCCC2)c2ccccc2C)C=C1 (configuration not stated)	7	147*	-4	-145	-1
Cc1cc2[nH]c(=O)c(=O)[nH]c2cc1S(=O)(=O)NCC(C)c1ccccc1 (configuration not stated)	.	24	18	-15	.
SMILES	Mtb betalactam	Mtb FBA inh	GDH-TPI counter	CCHF vOTU inh	RecA intein inh
COc1ccccc1NC(=O)c1cnc2n(c1=O)CCS2	32	-4	37*	5	3
CCCCOCCCNC(=O)C[C@H]1C[C@@]2(C(=O)OC)C(=C[C@H](C(C)C)O[C@@H]2C2CC2)N(Cc2ccc(Cl)cc2Cl)C1=O	.	.	.	28	.
COc1ccc(CCN2CC(=O)N3CCc4ccc(N5CCOCC5)cc4C3CC2=O)cc1OC (configuration not stated)	.	.	.	1	.
O=C(N[C@H](Cc1ccccc1)C(=O)NCCCc1ccccc1)[C@H]1O[C@@H](n2ccc(=O)[nH]c2=O)[C@H](O)[C@@H]1O	.	.	.	3	.
Cn1c(=O)c2cc(NC(=O)NCc3ccccc3)ccc2n1Cc1cccc(C(F)(F)F)c1	.	138*	12	-119	.
Cc1cc2ccccc2c(=O)n1CC(=O)NCc1ccco1	-5	4	6	0	0
CS(=O)(=O)c1nc(-c2cccs2)cc(C(F)(F)F)n1	100	.	.	.	.
c1ccc(-c2ccc(C3=Nn4c(nnc4-c4cc(-c5ccccc5)n[nH]4)SC3)cc2)cc1	0	-3	44*	-5	3

Source: PubChem
